In the library only some 19% were active in any assay of this set; here they are far more common.
uPA generation = inhibitors of cell surface uPA generation; cell surface uPA generation assay, qHTS; Potency, µM (series often up to 38.3 µM), most hits filed as inhibitors; 0.31% of 330,000 active; active = well fitted inhibition curve with a large enough effect; inconclusive = small, poorly fitted or top-dose-only effect; inactive = no such curve, though single readings can be large or run the other way; tested in mouse RAW 264.7 cells; note: nearly all actives have a fitted effect of over 55% in size
HT1080 IDH1KD tx = HT-1080 IDH1 knockdown cell toxicity (counter line); HT-1080 IDH1 knockdown viability, ATP luminescence, 48 h; 2% of 360,000 active; AID 686971; Potency, µM (top dose mostly 46.1 µM), hits mostly cytotoxic
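HT-1080-IDH1KD cells (IDH1 knocked down), 750/well in RPMI with 5% FBS, treated with compound 48 h at 37 degrees C. Viability by CellTiter-Glo luminescence, normalised to DMSO and no-cell wells; concentration-response curves classed.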
DT40 TDP1 no CPT = qHTS for Inhibitors of human tyrosyl-DNA phosphodiesterase 1 (TDP1): qHTS in cells in absence of CPT; DT40 Tdp1-/- hTDP1 cells, no CPT, ATP luminescence, 48 h; Potency, µM (series often up to 46.2 µM), most hits filed as inhibitors; 15% of 420,000 active; AID 686978, 2013; note: nearly all actives have a fitted effect of over 55% in size
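Seeded 400 DT40-hTDP1 cells/well (vehicle DMSO, no 20 nM CPT); pinned compounds; ≥48 hr at 37 °C; CellTiter-Glo luminescence as viability measure.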
HT1080NT lethal = kills 2HG-producing HT-1080-NT fibrosarcoma cells; HT-1080-NT fibrosarcoma viability, CellTiter-Glo ATP luminescence, 48 h; Potency, µM (doses to about 46.1 µM), most hits filed as cytotoxic; 1.6% of 360,000 active;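 note: NT is the 2HG producing partner of a matched IDH1 knockdown line; nearly all actives have a fitted effect of over 55% in size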
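A 48-hour cytotoxicity screen used HT-1080-NT cells plated 2 hours before compound delivery. ATP-based CellTiter-Glo luminescence measured viability, normalized to DMSO and no-cell controls.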
IL1B secr inh = inflammasome signaling inhibition, IL-1 beta readout; activity change, % at 57.5 µM; THP-1 LPS/ATP IL-1B secretion, AlphaLISA, 16 h; stronger effect = lower value; 4.7% of 360,000 active; AID 743279; in the data active = activity change below about -50%; inconclusive = mostly about -30% to -49%
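THP-1 cells pretreated 1 hr with compounds (up to 57.5 uM final), then stimulated with LPS (250 ng/mL final) plus ATP (1.25 mM final); secreted IL-1B measured by AlphaLISA after 16 hr, decreased signal indicating inhibition.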
TDP1 cell CPT = growth inhibition of DT40 Tdp1-/-;hTDP1 cells with camptothecin (screen for TDP1 inhibitors). AID 686979. Potency, µM (series often up to 46.2 µM), actives largely listed as inhibitors. chicken DT40 Tdp1-/-;hTDP1 cells + 20 nM CPT, ATP luminescence, 48 h. 12% of 420,000 active; note: nearly all actives have a fitted effect of over 55% in size
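Chicken DT40 Tdp1-/- cells complemented with human TDP1, 400 cells/well, exposed to compounds plus 20 nM camptothecin for at least 48 h at 37 C; viability read as ATP content by CellTiter-Glo luminescence.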
Hits are given with their value; 0 = inactive; ? = inconclusive; - = no result given; [ ] = remark or other dose. Unless noted, calls come from the whole dose curve; as a rule, active = well fitted curve in the direction sought with a large enough effect; inconclusive = small, poorly fitted or top-dose-only effect, or another doubt; inactive = no such curve, though single readings can be large; an effect the other way counts as inactive or inconclusive.

SMILES | uPA generation | HT1080 IDH1KD tx | DT40 TDP1 no CPT | HT1080NT lethal | IL1B secr inh | TDP1 cell CPT
CCN(C(=O)CCS(=O)(=O)c1ccc2c(c1)CCN2C(C)=O)c1cccc(C(F)(F)F)c1 | - | - | ? | - | - | 0
Cc1ccc(N(C(=O)c2snc(C(N)=O)c2N)C(C(=O)NCC2CCCO2)c2ccc3ncccc3c2)cc1 (configuration not stated) | 0 | 0 | 0 | 0 | ? | ?
CC(=O)c1cccc(-c2ccnc3c2CC(C(=O)NCCC(F)(F)F)O3)c1 (configuration not stated) | - | 21µM | ? | ? | 0 | ?
CC(C)(C)C1CCc2onc(C(=O)NC3CCCC3)c2C1 (configuration not stated) | - | 0 | ? | ? | 0 | ?
Cc1ccc(-n2cc(CN3CCC(O)(c4ccccn4)CC3)c(-c3ccc(F)cc3)n2)cc1 | 0 | ? | ? | 16.4µM | -103.0 | ?
C=CCn1c(=O)c2c3c(sc2n2c(Nc4ccc(C(=O)OCC)cc4)nnc12)CCCC3 | 0 | 0 | 12µM | 0 | 0 | 13µM
CCc1nn(C(CC)C(=O)NCc2ccc(OC)c(OC)c2)c(=O)c2cc3oc(C)cc3n12 (configuration not stated) | - | - | 9.2µM | - | - | 16µM
COc1ccccc1NC(=S)NC1CC2CCC1C2 (configuration not stated) | 0 | 0 | ? | 0 | 0 | 0
O=C(c1cccc(C(F)(F)F)c1)C1CCCN(C(=O)CCn2cnnn2)C1 (configuration not stated) | 0 | 0 | 0 | 0 | 0 | 0
COc1ccc(C(=O)OCC(=O)NC2CCCCCC2)c(OC)c1 | 0 | 0 | ? | 0 | 0 | 0
O=S1(=O)CCOC[C@H](CC2CCCCC2)N1Cc1cccc(Cl)c1 | 0 | 0 | 11µM | 0 | 0 | 14µM
Cc1cccc(C)c1NC(=O)C(=O)NCC(c1ccc2c(c1)OCO2)N1CCN(C)CC1 (configuration not stated) | - | - | 0 | - | - | 0
CC(=O)Nc1ccc(NC(=O)CSc2cn(CC(=O)N(C(C)C)C(C)C)c3ccccc23)cc1 | - | - | ? | - | - | 0
CCOc1cc(N2CCOCC2)c(OCC)cc1NC(=O)c1ccc(OCc2c(C)noc2C)c(OC)c1 | 0 | 0 | 10µM | 0 | 0 | 15µM
COc1cccc(-c2sc3ccc(OC)cc3c2-c2cc(F)cc(OC)c2)c1 | 0 | 0 | 0 | 0 | 0 | 0
Cc1cc(NCCCOC(C)C)n2c(nc3ccccc32)c1C#N | 0 | 0 | 25.9µM | 0 | 0 | ?
COc1cc(-c2nc3cnccn3c2Nc2ccc(C(C)C)cc2)ccc1O | 0 | ? | 8.2µM | ? | -81 | 9.2µM
Cc1noc(C)c1C(=O)N1CCC[C@@]2(CCN(c3cccc(-c4ccccc4)c3)C2)C1 | - | - | 18µM | - | - | 16µM
CCN(CC)S(=O)(=O)c1ccc2c(c1)c(=O)c(C(=O)NCc1ccc(Cl)cc1)cn2C | - | - | 9.2µM | - | - | 10.3µM
CC(C)(C)NC(=O)c1cccc(NC(=O)c2ccco2)c1 | 0 | 0[9.24 µM] | 0 | 0 | 0 | 0
O=C(CSc1nc2c([nH]c3ccccc32)c(=O)n1-c1ccccc1)Nc1cccc(C(F)(F)F)c1 | - | - | 23.1µM | - | - | 14.6µM
CCOC(=O)C1CCCN(CC(=O)N2CCCc3c2c(=O)oc2ccc(OCc4ccccc4)cc32)C1 (configuration not stated) | - | - | ? | - | - | 0
CCN1/C(=C/c2ccc3cc(C)ccc3[n+]2CC)Sc2ccccc21 | ? | 12µM | 0.058µM | 5.8µM | -100 | 0.065µM
O=C(c1cnc(N2CCN(c3ncccn3)CC2)c2ccccc12)N1CCN(c2ccccn2)CC1 | 0 | 0 | ? | 0 | -66 | ?
CCN(CC)C(=O)[C@H]1C[C@H](CC(=O)NCc2cccc(C(F)(F)F)c2)C(=O)N2CCc3c([nH]c4cc(-c5ccco5)ccc34)[C@]12C | ? | ? | ? | ? | -58.0 | ?
SMILES | uPA generation | HT1080 IDH1KD tx | DT40 TDP1 no CPT | HT1080NT lethal | IL1B secr inh | TDP1 cell CPT
CCOC(=O)c1c2c3c(cccc3[nH]c1=O)C(=O)c1ccccc1-2 | 0 | 0 | 0 | 0 | 0 | 0
C[n+]1c(-c2ccccc2)cc2c(=Cc3ccccc3)c3ccccc3n21 | 0 | 16µM | 0.52µM | ? | -100 | 0.52µM
CCn1c(NCc2cc(Br)ccc2NS(=O)(=O)c2ccc(C)cc2)nc2ccccc21 | 0 | 0 | ? | 0 | 0 | ?
c1ccc(C2=Nc3ccccc3OC2)cc1 | 0 | 0 | 11µM | 0 | 0 | 18µM
CC(C)C(NC(=O)c1ccc(C(C)(C)C)cc1)C(=O)N1CCCC1 (configuration not stated) | 0 | 0 | ? | 0 | 0 | ?
O=S1(=O)CCOC[C@H](CC2CCCCC2)N1Cc1ccccc1 | 0 | 0 | ? | 0 | 0 | ?
CCc1cccc(C)c1NC(=O)CN(C)Cc1ccccc1F | 0 | 0 | 16.4µM | 0 | 0 | 14.6µM
CCCc1cc(-c2nc(-c3ccc(Br)cc3)cs2)ccn1 | 0 | 0 | ? | 0 | 0 | ?
COc1cccc(C(=O)NCC2OCCc3ccccc32)c1 (configuration not stated) | - | - | 0 | - | - | 0
CC[C@]1(O)C[C@@H]2CN(CCc3c([nH]c4ccccc34)[C@](C(=O)OC)(c3cc4c(cc3OC)N(C=O)[C@H]3[C@@](O)(C(=O)OC)[C@H](C(=O)OC)[C@@]5(CC)C=CCN6CC[C@]43[C@H]65)C2)C1 | - | - | 0.0188µM | - | - | 0.0266µM
COc1cc2c(cc1OC)-c1cc(OCCN3CCOCC3)nc(=O)n1CC2 | 0 | 0 | ? | 0 | 0 | 23µM
Cc1ccccc1C(=O)NCC(c1cccnc1)N1CCc2ccccc21 (configuration not stated) | - | - | 18.4µM | - | - | ?
COc1cccc(CC2(CO)CCCN(Cc3cc(F)ccc3-n3cccn3)C2)c1 (configuration not stated) | 0 | ? | ? | ? | 0 | ?
Cc1ccc(S(=O)(=O)N2CCOCC2)cc1C(=O)N1CCC(Cc2ccccc2)CC1 | 0 | 0 | 15µM | 0 | 0 | ?
C=C1[C@H](C)CN(S(=O)(=O)C(C)(C)C)[C@H]1CCO | 0 | 0 | 0 | 0 | 0 | 0
COc1ccc(/C=C(/NC(=O)c2cccc([N+](=O)[O-])c2)C(=O)O)cc1 | 0 | 0 | 0 | 0 | 0 | 0
O=C(CN1CCOCC1)N1CCN(c2nnc(-c3ccccc3)c3ccccc23)CC1 | 0 | 0 | 0 | 0 | 0 | ?
COc1ccccc1OCc1nc(C#N)c(N2CCCC2)o1 | 0 | 0 | 0 | 0 | 0 | 0
CCCOc1ccc(-c2nc(C#N)c(NCCCn3ccnc3)o2)cc1 | - | ? | 18.4µM | ? | ? | ?
